The entries come from a sample that favours hits as a whole.
Cruzain inh noDet = qHTS Assay for Promiscuous and Specific Inhibitors of Cruzain (without detergent); Cruzipain (Trypanosoma cruzi), P25779; purified cruzain, Z-FR-AMC fluorescence, no detergent; Potency, µM, usual class: inhibitors; 2.3% of 200,000 active; AID 1476, 2009; also: nearly all actives have a fitted effect of over 40% in size
Target sequence (P25779 123-467 limits assumed): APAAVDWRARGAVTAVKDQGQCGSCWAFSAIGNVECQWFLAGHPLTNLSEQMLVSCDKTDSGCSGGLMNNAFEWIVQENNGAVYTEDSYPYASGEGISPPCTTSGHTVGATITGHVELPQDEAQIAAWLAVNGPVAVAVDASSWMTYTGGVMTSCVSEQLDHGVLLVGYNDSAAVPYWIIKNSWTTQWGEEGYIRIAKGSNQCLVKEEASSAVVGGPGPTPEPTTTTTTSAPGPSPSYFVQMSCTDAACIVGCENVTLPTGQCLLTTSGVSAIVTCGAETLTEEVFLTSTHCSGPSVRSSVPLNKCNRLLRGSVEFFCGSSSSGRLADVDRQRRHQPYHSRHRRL
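Detergent-free condition (0.00005% Triton X-100) in acetate buffer pH 5.5 with DTT. 1.5 nM enzyme and compound were pre-mixed 15 min, then 2 uM Z-FR-AMC substrate added; reaction progress from fluorescence change between first and third reads (60 s).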
Cruzain Triton = qHTS Assay for Promiscuous and Specific Inhibitors of Cruzain (with detergent). Cruzipain (Trypanosoma cruzi), P25779. purified cruzain, Z-FR-AMC fluorescence, 0.01% Triton. Potency, µM, actives largely listed as inhibitors. 0.43% of 200,000 active. AID 1478, 2009; also: nearly all actives have a fitted effect of over 40% in size
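Compounds were screened in titration against cruzain (1.5 nM) with 0.01% Triton X-100 to counter colloidal aggregation. Activity was the AMC fluorescence increase over 60 s after adding 2 uM Z-FR-AMC at pH 5.5.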
NS1 function inh = qHTS Assay for Inhibitors of Influenza NS1 Protein Function. 0.4% of 270,000 active. Potency, µM (highest dose often 46.1 µM). AID 2326, 2010; calls by dose curve; also: actives are rising curves; nearly all actives have a fitted effect of over 50% in size
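In this qHTS, NS1 from influenza A is expressed in budding yeast, where it slows growth. Cells are switched from glucose to 2% galactose medium (pH 6.0, -URA), treated with compound, and growth recovery is read at OD600.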
Hits are given with their value; i = inactive; ? = inconclusive; nt = no result given; ! = a repeat was not active. Unless noted, calls follow the shape of the dose curve; as a rule, active = well fitted curve in the direction sought with a large enough effect; inconclusive = small, poorly fitted or top-dose-only effect, or another doubt; inactive = no such curve, though single readings can be large; an effect the other way counts as inactive or inconclusive.

SMILES	Cruzain inh noDet	Cruzain Triton	NS1 function inh
Cc1cccc(-n2cc(-c3ccc([N+](=O)[O-])cc3)[nH]c2=S)c1	?	i	i
Cc1ccc(N=Nc2c(N)[nH]n3c(=O)cc(-c4ccccc4)nc23)cc1	i	i	i
CC(=O)c1nn(-c2cccc(Br)c2)cc1C(=O)c1ccc2ccccc2c1	10µM	i	i
O=C(N/N=C/c1c(O)n(-c2ccccc2Cl)c(=O)c2ccccc12)C1COc2ccccc2O1 (stereo not drawn)	i	i	3.5µM
CCOc1ccc(-n2nc3ccc(NC(=O)c4ccc5c(c4)OCCO5)cc3n2)cc1	13µM	i	i
O=C(Nc1ccccc1Cl)c1ccc2ccccc2c1	nt	nt	i
N#Cc1cc2c(=O)n3ccccc3nc2n(-c2nnc(SCc3ccccc3)s2)c1=O	i	i	nt
Fc1ccccc1N1CCN(c2nnc(C(F)(F)F)c3nnn(Cc4ccccc4)c23)CC1	i	i	nt
CC(C)(C)OC(=O)NCCCCC1=CC2=CC(=O)C(C)(OC(=O)CCc3ccccc3)C(=O)C2=CO1 (stereo not drawn)	i	i	nt
CCOc1ccc(-c2cn3c(n2)sc2cc(C(=O)NCCCN4CCCCCC4)ccc23)cc1	i	i	nt
COc1ccc(/C=C\C(=O)NCc2ccc3[nH]c(C)cc3c2)cc1OC	i	i	?
NS(=O)(=O)c1ccc(NC(=O)c2ccc(S(=O)(=O)N3CCc4ccccc43)cc2)cc1	nt	nt	i
O=C(CSc1nc2ccccc2s1)N1c2ccccc2Sc2ccc(Cl)cc21	16µM	i	i
CC(C)c1cc(-c2nc(-c3ccccc3)no2)n[nH]1	i	i	nt
CC1CCN(c2ccc(NC(=S)NC(=O)c3ccc(-c4cccc([N+](=O)[O-])c4)o3)cc2)CC1	?	i	i
Cn1cccc1Cc1nnc(SCC(=O)N2CCc3ccccc32)n1-c1ccc(F)cc1	?	i	i
CCCCC=O	i	i	nt
Cc1ccc(NS(=O)(=O)c2cc([N+](=O)[O-])ccc2NNC(=S)Nc2cccc(Cl)c2)c(C)c1	i	20µM	?
CCN(CC)CCCC(C)n1c(-c2ccccc2)nc2c(NC3CCCCC3)nc(C)nc21 (stereo not drawn)	i	i	nt
Cc1ccc2c(c1)sc1nc(=O)n(-c3ccc(Cl)cc3)c(=O)n12	i	i	i
O=C1OC2(CCCCC2)CC2=C1C1O[C@](CCCCN3C(=O)c4ccccc4C3=O)(Cc3ccccc31)O2	nt	nt	i
CCOC(=O)c1cc(C)n(CC2CCC(C(=O)Nc3ccccc3OC)CC2)c1C (stereo not drawn)	i	i	nt
CC(C)[C@H](CO)Nc1nc(Nc2cccc(Cl)c2)c2ncn(C(C)C)c2n1	?	i	nt
CCc1ccc(-n2nc3ccc(NC(=O)COc4ccc(OC)cc4)cc3n2)cc1	i	i	nt
Cc1nc2cnc(Nc3ccccc3)nc2n(CCc2ccccc2)c1=O	i	i	nt
SMILES	Cruzain inh noDet	Cruzain Triton	NS1 function inh
Cc1cccc(OCc2nnc(SCC(=O)N3c4ccccc4Sc4ccc(Cl)cc43)o2)c1	13µM	i	i
Cc1ccc(-c2nnc3n2N=C(c2ccccc2)CS3)cc1	i	i	i
CCCN(CC1CC1)c1nc(C)nc(Nc2c(Cl)cc(Cl)cc2Cl)c1Cl	25µM!	i	i
Cc1ccc(NC(=O)CN2C(=O)S/C(=C\C(=O)Nc3ccc(Cl)cc3)C2=O)cc1	10µM	i	i
CCc1nnc(NC(=O)c2ccc(-c3cc(C(F)(F)F)ccc3Cl)o2)s1	i	i	i
COc1ccc(CNC(=O)c2c(Nc3ccc(OC)cc3OC)sc(C(=O)c3ccc(Cl)cc3)c2N)cc1	12.6µM	i	nt
COc1ccc2c(c1)C(=O)[C@@H](OC(=O)NS(=O)(=O)c1ccc(C)cc1)[C@H](c1ccc(OC)c(Br)c1)O2	i	i	nt
CCOc1ccccc1C(=O)N(Cc1ccco1)Cc1ccco1	i	i	nt
NS(=O)(=O)c1ccc(CCNc2nc3c(-c4cccc(F)c4)nnn3c3ccccc23)cc1	20µM	i	i
CC(OC(=O)c1ccccc1NS(=O)(=O)c1cccc(C(F)(F)F)c1)C(=O)N(C)Cc1ccccc1 (stereo not drawn)	i	i	i
CCCCOC(=O)c1cccc(NC(=O)c2cc3ccccc3o2)c1	i	i	nt
Cc1ccccc1Nc1sc(C(=O)c2ccccc2)c(N)c1C(=O)NCc1ccc(Cl)cc1	5.01µM	i	nt
Cc1ccc2nc(-c3ccc(NC(=O)COC(=O)c4cncc(Br)c4)cc3)sc2c1	6.3µM	i	i
O=[N+]([O-])c1ccc(Oc2ccc(-c3cnc4ccccc4n3)cc2[N+](=O)[O-])cc1	?	i	i
O=C(Nc1ccc(Cl)cc1)C1CCC(CNS(=O)(=O)c2ccc(Br)s2)CC1 (stereo not drawn)	25µM	i	nt
Cc1cccc(-c2noc(-c3ccc(N4CCN(C)CC4)c([N+](=O)[O-])c3)n2)c1	?	i	nt
CCOC(=O)c1c(C)c(-c2ccccc2)n(CC(=O)NCCc2cccc(C)c2)c1C	i	i	nt
Cc1ccc(-n2nc3ccc(NC(=O)c4ccc5c(c4)OCO5)cc3n2)cc1	i	i	i
COC(=O)c1c(SC)nc2ccccc2c1OCc1ccc(C)cc1C	i	i	nt

Screening data: PubChem, National Center for Advancing Translational Sciences (NCATS)
